Test systems include DU-145 prostate; K-562 leukemia; MALME-3M melanoma; MDA-MB-231 breast; RXF 393 renal; SF-268 CNS; SF-295 CNS; SF-539 CNS; UACC-257 melanoma; M14 melanoma; HCT-15 colon; HT29 colon; SNB-75 CNS; U251 CNS; PC-3 prostate; UACC-62 melanoma; LOX IMVI melanoma; SK-MEL-28 melanoma; SK-MEL-5 melanoma; SNB-19 CNS.
Holding throughout (experiment): NCI-60 one-dose screen, 48 h (100 = growth as untreated, 0 = no growth, -100 = all killed)
Conditions in all cases: 10 µM unless noted

The panel holds about 83,000 compounds, 20% with a hit somewhere; the sample as a whole holds those more often.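 Each cell line was grown in a 96-well plate and treated with one concentration of compound for 48 hours. Values below 10 were considered active.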 Values without a mark were called inactive. Activity calls are given as the source filed them.

On to `O=C1C=C(OCC=C(Cl)Cl)C(=O)c2ccccc21`, for which the growth in the assay on DU-145 prostate is 77.4%; in the assay on K-562 leukemia it was 80%; in the assay on MALME-3M melanoma, 80.9%; in the assay with MDA-MB-231 breast it was 84.7%; in the assay with RXF 393 renal it was 86.6%; with SF-268 CNS, 94.4%. The growth was 92.8% in the assay on SF-295 CNS; 93.2% in the assay with SF-539 CNS; 76.4% in the assay on UACC-257 melanoma; 83.3% in the assay with M14 melanoma; 64.2% with HCT-15 colon; 82.4% in the assay on HT29 colon. Besides, the growth in the assay on SNB-75 CNS is 50.6%; with U251 CNS it was 75.7%; with PC-3 prostate, 80.9%; in the assay with UACC-62 melanoma, 87%; in the assay on LOX IMVI melanoma, 28.8%; with SK-MEL-28 melanoma, 104%.

With `Cc1nc(/N=C(\N)NC(=O)Nc2cccc([N+](=O)[O-])c2)sc1C`, the growth in the assay with DU-145 prostate was 89.8%; in the assay on K-562 leukemia, 14.3%; with MALME-3M melanoma it was 78.2%; with MDA-MB-231 breast, 98.8%; with RXF 393 renal, 91.4%; in the assay on SF-268 CNS, 92.9%. Moreover, the growth in the assay with SF-295 CNS was 83.3%; with SF-539 CNS, 78.4%; in the assay on UACC-257 melanoma, 88.5%; in the assay with M14 melanoma it was 57.1%; with HCT-15 colon it was 30.1%; with HT29 colon it was 42.8%. Further, the growth in the assay on SNB-75 CNS was 58.3%; in the assay on PC-3 prostate, 77.1%; in the assay with SK-MEL-5 melanoma, 91.1%; in the assay with UACC-62 melanoma it was 63.1%; in the assay with LOX IMVI melanoma, 71.7%; in the assay on SK-MEL-28 melanoma, 80.5%.

In the case of `N#C/C(=C\c1ccc(-c2cc(C(F)(F)F)ccc2Cl)o1)c1nc(-c2ccco2)cs1`, the growth with DU-145 prostate is 108%; with K-562 leukemia it was 89.3%; in the assay on MALME-3M melanoma, 106%; in the assay on MDA-MB-231 breast it was 93.1%; with RXF 393 renal it was 112%; with SF-268 CNS, 99.7%. The growth was 101% with SF-295 CNS; 99.3% with SF-539 CNS; 112% in the assay on UACC-257 melanoma; 99.4% with M14 melanoma; 103% in the assay with HCT-15 colon; 101% with HT29 colon. Moreover, the growth was 70% in the assay with SNB-75 CNS; 99.5% in the assay with PC-3 prostate; 97.5% in the assay on SK-MEL-5 melanoma; 78.9% with UACC-62 melanoma; 99.5% with LOX IMVI melanoma; 108% with SK-MEL-28 melanoma.

Turning to `O=C1c2cccc3cccc(c23)C(=O)N1CCCCN1CCN(CCCCOc2ccc(-c3nc4ccc(N5CCOCC5)cc4[nH]3)cc2)CC1`, the growth is 77.2% in the assay on DU-145 prostate; 57.1% in the assay on K-562 leukemia; 86.5% with MALME-3M melanoma; 91.6% in the assay on MDA-MB-231 breast; 24.1% in the assay with RXF 393 renal; 68.6% with SF-268 CNS. The growth was 74.7% in the assay on SF-295 CNS; 106% with SF-539 CNS; 96.6% in the assay on UACC-257 melanoma; 98.4% in the assay on M14 melanoma; 87.8% in the assay on HCT-15 colon; 83.3% with HT29 colon. The growth was 84.8% in the assay on SNB-75 CNS; 74.6% with U251 CNS; 89.2% with SK-MEL-5 melanoma; 92.8% in the assay with UACC-62 melanoma; 93.7% in the assay with LOX IMVI melanoma; 81.5% with SK-MEL-28 melanoma.

Regarding `O=C(O)c1c(=O)cccc2ssc12`, the growth in the assay with DU-145 prostate was -64.5% (active); with K-562 leukemia it was 4.02% (active); in the assay on MALME-3M melanoma, -58.3% (active); in the assay on MDA-MB-231 breast, -57.3% (active); in the assay on RXF 393 renal it was -66.8% (active); in the assay with SF-268 CNS it was -38.6% (active). The growth with SF-295 CNS is -6.02% (active); with SF-539 CNS, -18.6% (active); with UACC-257 melanoma, 54.1%; in the assay on M14 melanoma it was 3.29% (active); in the assay with HCT-15 colon it was 4.16% (active); in the assay on HT29 colon it was -48.6% (active). Also, the growth with SNB-75 CNS is 26.9%; in the assay with U251 CNS, -91.9% (active); in the assay on PC-3 prostate it was -19.3% (active); in the assay on UACC-62 melanoma, 14.3%; in the assay on LOX IMVI melanoma it was 1.04% (active); with SK-MEL-28 melanoma, 10.8%.

`Cc1c(/C=C/[N+](=O)[O-])ccc2c1[nH]c1ccccc12`: the growth in the assay with DU-145 prostate was 99.3%; in the assay on K-562 leukemia it was 91.6%; in the assay with MALME-3M melanoma, 135%; in the assay on MDA-MB-231 breast, 106%; with RXF 393 renal it was 62.6%; in the assay on SF-268 CNS it was 108%. For the same molecule, the growth is 103% in the assay with SF-295 CNS; 94.2% with SF-539 CNS; 90% in the assay with UACC-257 melanoma; 37.7% with M14 melanoma; 81.3% in the assay on HCT-15 colon; 107% in the assay on SNB-75 CNS. The growth is 100% in the assay on SNB-19 CNS; 73.7% in the assay on U251 CNS; 95.5% in the assay on PC-3 prostate; 81% with UACC-62 melanoma; 113% in the assay on SK-MEL-28 melanoma.

On to `CC(C)(C)c1cc(/C=N\NC(=O)/C=C/C=C/c2ccc3c(c2)OCO3)c(O)c(C(C)(C)C)c1`, for which the growth in the assay on DU-145 prostate is 56%; in the assay with K-562 leukemia, 59.9%; in the assay on MALME-3M melanoma, 71.3%; with MDA-MB-231 breast it was 79%; in the assay on RXF 393 renal, 94.6%; with SF-268 CNS, 67.4%. The growth was 92.9% in the assay with SF-295 CNS; 87.5% in the assay on SF-539 CNS; 88% in the assay on UACC-257 melanoma; 73.3% in the assay with M14 melanoma; 63.7% with HCT-15 colon; 31.9% in the assay with SNB-75 CNS. In addition, the growth is 84% in the assay with U251 CNS; 69.1% in the assay with PC-3 prostate; 71.5% with UACC-62 melanoma; 61.7% in the assay with LOX IMVI melanoma; 85.8% in the assay on SK-MEL-28 melanoma.

Take `COc1ccc(C2Nc3c(c(C(C)(C)C)nn3-c3ccccc3)C(=O)CS2)cc1` (stereo not given): the growth in the assay on DU-145 prostate is 101%; in the assay on K-562 leukemia it was 98.5%; with MALME-3M melanoma, 98%; in the assay on MDA-MB-231 breast, 94.2%; with RXF 393 renal, 103%; with SF-268 CNS, 98%. Also, the growth in the assay on SF-539 CNS was 109%; with UACC-257 melanoma it was 101%; with M14 melanoma, 112%; with HCT-15 colon it was 97.7%; in the assay with HT29 colon, 86.7%; in the assay on SNB-75 CNS it was 89.2%. Moreover, the growth in the assay with SNB-19 CNS was 98.8%; with U251 CNS, 102%; in the assay with PC-3 prostate, 79.5%; with UACC-62 melanoma, 80%; in the assay on LOX IMVI melanoma, 94.5%; with SK-MEL-28 melanoma, 113%.

For `NC(=O)c1cc(I)ccc1NC(=O)/C=C/c1ccccc1Cl`, the growth was -18.8% (active) in the assay on DU-145 prostate; 5.46% (active) with K-562 leukemia; 67.5% with MALME-3M melanoma; 23.3% in the assay on MDA-MB-231 breast; -17.9% (active) in the assay with RXF 393 renal; 36.8% in the assay with SF-268 CNS. Besides, the growth in the assay with SF-539 CNS is -35.7% (active); in the assay with UACC-257 melanoma it was 65.7%; in the assay on M14 melanoma, 4.96% (active); in the assay with HCT-15 colon it was 17.8%; in the assay with HT29 colon it was 8.09% (active); in the assay on SNB-75 CNS, -14.5% (active). Also, the growth with SNB-19 CNS was 31.9%; in the assay with U251 CNS, 21.8%; with SK-MEL-5 melanoma, 3.33% (active); with UACC-62 melanoma it was 37.8%; in the assay on LOX IMVI melanoma it was 50.7%; with SK-MEL-28 melanoma it was 38%.

Values taken from PubChem BioAssay (NCI).
